Drawing on ChEMBL document CHEMBL1961873, “Compounds: GSK PKIS; Assays: Nanosyn kinase panel” (2012), this text covers inhibition for 6 compounds.

The structures appear in SMILES notation.

Experiment [1] deals with T1, Tyrosine-protein kinase ITK/TSK (Homo sapiens) (UniProt Q08881).
T1 sequence (whole entry): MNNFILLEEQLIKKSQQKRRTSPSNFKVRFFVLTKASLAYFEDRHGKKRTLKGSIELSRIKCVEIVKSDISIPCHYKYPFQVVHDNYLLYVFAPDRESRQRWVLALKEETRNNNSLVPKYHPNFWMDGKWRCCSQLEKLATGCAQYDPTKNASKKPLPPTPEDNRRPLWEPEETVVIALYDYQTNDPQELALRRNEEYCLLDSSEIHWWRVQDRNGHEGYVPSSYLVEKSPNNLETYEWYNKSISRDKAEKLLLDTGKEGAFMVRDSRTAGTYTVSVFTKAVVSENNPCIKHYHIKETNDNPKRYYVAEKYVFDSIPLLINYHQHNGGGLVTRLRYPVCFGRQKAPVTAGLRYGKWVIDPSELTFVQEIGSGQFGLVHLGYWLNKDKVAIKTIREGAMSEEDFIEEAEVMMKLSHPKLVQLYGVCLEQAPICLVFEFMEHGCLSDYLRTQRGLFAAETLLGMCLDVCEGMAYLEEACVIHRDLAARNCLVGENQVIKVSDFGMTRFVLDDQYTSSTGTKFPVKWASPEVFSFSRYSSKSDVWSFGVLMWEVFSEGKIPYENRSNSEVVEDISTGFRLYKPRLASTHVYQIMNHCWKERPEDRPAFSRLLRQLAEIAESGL
As to conditions: at 1 µM.

Experiment [2] has as its target Tyrosine-protein kinase JAK1 (Homo sapiens) (UniProt P23458). The conditions noted are these: at 0.1 µM.
Experiment [3] shares this target. The conditions noted are these: at 1 µM.
In experiment [4] the target is Tyrosine-protein kinase JAK2 (Homo sapiens) (UniProt O60674). The conditions noted are these: at 0.1 µM.
Sequence of Tyrosine-protein kinase JAK2 (Homo sapiens) (O60674 whole entry): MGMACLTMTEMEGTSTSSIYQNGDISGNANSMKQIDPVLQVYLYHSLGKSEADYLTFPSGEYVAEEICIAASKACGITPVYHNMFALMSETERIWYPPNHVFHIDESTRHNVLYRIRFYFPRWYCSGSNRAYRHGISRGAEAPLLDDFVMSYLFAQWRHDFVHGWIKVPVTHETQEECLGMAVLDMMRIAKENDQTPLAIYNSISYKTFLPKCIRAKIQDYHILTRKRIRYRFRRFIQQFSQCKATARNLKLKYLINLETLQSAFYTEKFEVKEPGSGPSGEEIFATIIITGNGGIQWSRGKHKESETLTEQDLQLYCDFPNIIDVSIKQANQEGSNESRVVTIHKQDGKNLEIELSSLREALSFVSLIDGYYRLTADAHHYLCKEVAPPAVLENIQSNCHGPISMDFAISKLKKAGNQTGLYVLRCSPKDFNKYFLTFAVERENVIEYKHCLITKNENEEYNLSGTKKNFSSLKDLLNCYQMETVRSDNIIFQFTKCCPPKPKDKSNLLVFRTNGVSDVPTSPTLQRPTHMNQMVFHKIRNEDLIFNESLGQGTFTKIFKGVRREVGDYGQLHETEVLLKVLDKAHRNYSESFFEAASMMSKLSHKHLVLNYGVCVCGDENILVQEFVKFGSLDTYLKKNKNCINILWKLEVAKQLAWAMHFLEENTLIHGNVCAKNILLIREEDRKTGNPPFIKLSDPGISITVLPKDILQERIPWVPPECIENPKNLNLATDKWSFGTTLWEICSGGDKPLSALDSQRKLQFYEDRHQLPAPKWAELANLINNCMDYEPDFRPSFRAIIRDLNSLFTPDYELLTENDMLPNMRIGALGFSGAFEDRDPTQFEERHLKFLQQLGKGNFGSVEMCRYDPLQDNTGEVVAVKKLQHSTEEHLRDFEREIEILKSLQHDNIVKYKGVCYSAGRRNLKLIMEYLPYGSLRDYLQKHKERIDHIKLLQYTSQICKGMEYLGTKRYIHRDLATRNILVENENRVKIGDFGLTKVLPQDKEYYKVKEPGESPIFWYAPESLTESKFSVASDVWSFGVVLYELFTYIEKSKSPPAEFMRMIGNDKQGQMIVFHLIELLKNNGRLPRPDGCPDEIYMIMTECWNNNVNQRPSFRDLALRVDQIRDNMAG
Experiment [5] shares this target. The conditions noted are these: at 1 µM.
In experiment [6] the target is T2, Tyrosine-protein kinase JAK3 (Homo sapiens) (UniProt P52333).
T2 sequence (whole entry): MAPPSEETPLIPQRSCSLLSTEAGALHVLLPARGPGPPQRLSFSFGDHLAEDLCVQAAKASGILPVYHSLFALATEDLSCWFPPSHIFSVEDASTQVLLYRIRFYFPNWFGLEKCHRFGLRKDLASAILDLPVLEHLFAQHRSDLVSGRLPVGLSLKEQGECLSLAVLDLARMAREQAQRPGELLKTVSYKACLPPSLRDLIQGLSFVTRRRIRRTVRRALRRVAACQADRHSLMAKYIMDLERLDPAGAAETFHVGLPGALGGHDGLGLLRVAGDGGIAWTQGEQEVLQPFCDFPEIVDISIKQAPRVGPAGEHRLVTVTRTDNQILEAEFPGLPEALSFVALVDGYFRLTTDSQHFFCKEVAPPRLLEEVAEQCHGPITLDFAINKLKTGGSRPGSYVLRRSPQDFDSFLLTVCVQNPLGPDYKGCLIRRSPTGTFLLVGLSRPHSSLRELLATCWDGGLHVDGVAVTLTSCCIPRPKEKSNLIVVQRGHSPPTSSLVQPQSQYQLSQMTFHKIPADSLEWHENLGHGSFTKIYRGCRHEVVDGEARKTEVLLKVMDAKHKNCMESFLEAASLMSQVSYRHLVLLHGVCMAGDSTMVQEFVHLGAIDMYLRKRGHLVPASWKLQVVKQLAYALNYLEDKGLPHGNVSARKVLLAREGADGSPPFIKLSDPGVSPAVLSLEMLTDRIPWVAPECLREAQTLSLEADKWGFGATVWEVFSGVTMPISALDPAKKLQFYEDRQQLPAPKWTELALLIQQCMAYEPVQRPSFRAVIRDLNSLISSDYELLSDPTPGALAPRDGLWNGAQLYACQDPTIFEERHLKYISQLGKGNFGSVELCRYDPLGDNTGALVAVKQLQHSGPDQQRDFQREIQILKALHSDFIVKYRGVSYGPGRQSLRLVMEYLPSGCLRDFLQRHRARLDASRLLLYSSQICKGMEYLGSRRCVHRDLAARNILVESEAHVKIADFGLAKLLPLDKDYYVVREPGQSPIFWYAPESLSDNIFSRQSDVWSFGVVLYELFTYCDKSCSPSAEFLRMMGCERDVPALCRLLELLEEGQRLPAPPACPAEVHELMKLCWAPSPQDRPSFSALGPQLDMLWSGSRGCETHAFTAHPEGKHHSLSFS
As to conditions: at 0.1 µM.

Experiment [7] concerns the target T2, Tyrosine-protein kinase JAK3 (Homo sapiens). As to conditions: at 1 µM.
The target of experiment [8] is Vascular endothelial growth factor receptor 2 (Homo sapiens) (UniProt P35968). The conditions noted are these: at 0.1 µM.
Sequence of Vascular endothelial growth factor receptor 2 (Homo sapiens) (P35968 whole entry): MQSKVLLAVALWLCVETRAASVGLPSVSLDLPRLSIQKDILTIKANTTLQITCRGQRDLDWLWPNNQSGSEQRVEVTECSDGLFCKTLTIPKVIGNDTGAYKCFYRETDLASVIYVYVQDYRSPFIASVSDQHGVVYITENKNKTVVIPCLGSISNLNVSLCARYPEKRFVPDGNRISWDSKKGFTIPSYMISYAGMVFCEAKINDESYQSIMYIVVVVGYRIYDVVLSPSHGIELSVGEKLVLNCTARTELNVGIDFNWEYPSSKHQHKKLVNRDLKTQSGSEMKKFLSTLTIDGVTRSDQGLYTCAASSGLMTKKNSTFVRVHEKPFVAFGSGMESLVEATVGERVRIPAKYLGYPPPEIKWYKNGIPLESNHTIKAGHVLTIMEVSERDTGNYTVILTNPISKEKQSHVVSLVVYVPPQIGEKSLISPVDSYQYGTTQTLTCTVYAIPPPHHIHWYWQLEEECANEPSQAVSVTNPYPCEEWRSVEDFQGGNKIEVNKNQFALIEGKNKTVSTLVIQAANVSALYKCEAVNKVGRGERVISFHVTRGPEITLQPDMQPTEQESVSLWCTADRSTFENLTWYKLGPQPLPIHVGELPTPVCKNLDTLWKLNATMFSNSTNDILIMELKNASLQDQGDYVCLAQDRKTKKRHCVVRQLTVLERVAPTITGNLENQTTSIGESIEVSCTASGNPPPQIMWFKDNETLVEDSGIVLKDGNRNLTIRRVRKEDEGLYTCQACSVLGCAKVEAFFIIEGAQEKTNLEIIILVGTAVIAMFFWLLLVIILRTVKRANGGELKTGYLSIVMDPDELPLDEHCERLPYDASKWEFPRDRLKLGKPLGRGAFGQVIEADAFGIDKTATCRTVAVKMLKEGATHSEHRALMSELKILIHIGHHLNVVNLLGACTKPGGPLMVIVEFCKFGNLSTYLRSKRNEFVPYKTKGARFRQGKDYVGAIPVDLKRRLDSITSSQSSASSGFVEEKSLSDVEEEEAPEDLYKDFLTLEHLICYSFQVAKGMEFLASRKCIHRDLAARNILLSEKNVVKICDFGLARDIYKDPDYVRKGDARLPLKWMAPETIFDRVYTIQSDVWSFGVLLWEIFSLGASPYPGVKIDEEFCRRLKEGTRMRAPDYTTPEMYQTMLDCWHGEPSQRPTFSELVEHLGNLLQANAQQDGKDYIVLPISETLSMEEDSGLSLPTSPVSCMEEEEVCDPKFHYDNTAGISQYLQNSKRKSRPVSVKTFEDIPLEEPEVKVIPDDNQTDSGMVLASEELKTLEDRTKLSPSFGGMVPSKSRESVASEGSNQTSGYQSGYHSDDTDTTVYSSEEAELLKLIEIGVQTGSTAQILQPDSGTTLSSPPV
The target is the same in experiment [9]. As to conditions: at 1 µM.
The target of experiment [10] is Mast/stem cell growth factor receptor Kit (Homo sapiens) (UniProt P10721). As to conditions: at 1 µM.
Sequence of Mast/stem cell growth factor receptor Kit (Homo sapiens) (P10721 whole entry): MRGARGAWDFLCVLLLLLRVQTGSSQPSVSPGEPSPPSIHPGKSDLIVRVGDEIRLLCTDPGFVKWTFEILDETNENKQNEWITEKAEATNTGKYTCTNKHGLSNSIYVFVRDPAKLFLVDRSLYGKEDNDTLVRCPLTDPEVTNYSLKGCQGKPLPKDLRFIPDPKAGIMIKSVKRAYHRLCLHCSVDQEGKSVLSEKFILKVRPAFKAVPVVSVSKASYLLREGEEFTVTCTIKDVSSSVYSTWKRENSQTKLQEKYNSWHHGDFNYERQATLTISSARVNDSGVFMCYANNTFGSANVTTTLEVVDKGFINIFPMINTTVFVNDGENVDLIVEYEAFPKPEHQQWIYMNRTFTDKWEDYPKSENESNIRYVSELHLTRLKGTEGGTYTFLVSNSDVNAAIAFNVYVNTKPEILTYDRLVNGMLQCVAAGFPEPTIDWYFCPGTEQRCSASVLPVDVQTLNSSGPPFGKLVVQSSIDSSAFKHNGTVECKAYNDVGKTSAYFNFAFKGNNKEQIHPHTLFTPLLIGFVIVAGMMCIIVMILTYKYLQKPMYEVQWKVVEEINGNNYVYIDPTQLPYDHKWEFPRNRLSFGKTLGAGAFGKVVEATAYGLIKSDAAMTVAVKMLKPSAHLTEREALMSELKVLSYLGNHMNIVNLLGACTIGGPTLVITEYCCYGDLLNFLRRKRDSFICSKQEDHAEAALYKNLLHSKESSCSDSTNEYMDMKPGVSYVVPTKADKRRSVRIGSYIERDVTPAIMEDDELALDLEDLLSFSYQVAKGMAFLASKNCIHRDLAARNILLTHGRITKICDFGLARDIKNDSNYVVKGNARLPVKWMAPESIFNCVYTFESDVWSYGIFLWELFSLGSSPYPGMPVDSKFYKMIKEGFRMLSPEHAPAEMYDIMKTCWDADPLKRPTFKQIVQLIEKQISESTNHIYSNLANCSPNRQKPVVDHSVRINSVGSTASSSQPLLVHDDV
The test system of experiment [11] is Mast/stem cell growth factor receptor Kit (Homo sapiens), P10721 [D816V]. As to conditions: at 0.1 µM.
Sequence of Mast/stem cell growth factor receptor Kit (Homo sapiens), P10721 [D816V] (P10721 whole entry D816V): as the sequence (P10721 whole entry) above, with D816V counted along it
Experiment [12] has the same test system. The conditions noted are these: at 1 µM.
In experiment [13] the test system is Mast/stem cell growth factor receptor Kit (Homo sapiens), P10721 [T670I]. The conditions noted are these: at 0.1 µM.
Sequence of Mast/stem cell growth factor receptor Kit (Homo sapiens), P10721 [T670I] (P10721 whole entry T670I): as the sequence (P10721 whole entry) above, with T670I counted along it
Experiment [14] shares this test system. As to conditions: at 1 µM.
Experiment [15] has as its system Mast/stem cell growth factor receptor Kit (Homo sapiens), P10721 [V560G]. As to conditions: at 0.1 µM.
For experiment [16] the test system is unchanged. The conditions noted are these: at 1 µM.
Experiment [17] deals with Tyrosine-protein kinase Lck (Homo sapiens) (UniProt P06239). The conditions noted are these: at 0.1 µM.
Sequence of Tyrosine-protein kinase Lck (Homo sapiens) (P06239 2-509 limits assumed): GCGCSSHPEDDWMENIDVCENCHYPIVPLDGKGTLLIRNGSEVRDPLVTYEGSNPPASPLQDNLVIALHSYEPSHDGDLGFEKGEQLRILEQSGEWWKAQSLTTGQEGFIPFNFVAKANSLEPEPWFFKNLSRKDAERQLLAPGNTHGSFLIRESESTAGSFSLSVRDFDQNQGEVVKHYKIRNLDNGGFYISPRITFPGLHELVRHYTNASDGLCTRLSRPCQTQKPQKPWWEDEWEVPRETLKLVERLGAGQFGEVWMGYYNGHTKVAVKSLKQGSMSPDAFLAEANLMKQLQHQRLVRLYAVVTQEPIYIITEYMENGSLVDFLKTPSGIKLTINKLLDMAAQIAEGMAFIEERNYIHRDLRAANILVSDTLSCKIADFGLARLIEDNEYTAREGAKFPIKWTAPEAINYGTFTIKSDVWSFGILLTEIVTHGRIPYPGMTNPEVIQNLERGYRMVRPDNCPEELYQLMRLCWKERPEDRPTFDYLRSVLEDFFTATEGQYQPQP
The target is the same in experiment [18]. The conditions noted are these: at 1 µM.
The target of experiment [19] is Leukocyte tyrosine kinase receptor (Homo sapiens) (UniProt P29376). As to conditions: at 0.1 µM.
Sequence of Leukocyte tyrosine kinase receptor (Homo sapiens) (P29376 whole entry): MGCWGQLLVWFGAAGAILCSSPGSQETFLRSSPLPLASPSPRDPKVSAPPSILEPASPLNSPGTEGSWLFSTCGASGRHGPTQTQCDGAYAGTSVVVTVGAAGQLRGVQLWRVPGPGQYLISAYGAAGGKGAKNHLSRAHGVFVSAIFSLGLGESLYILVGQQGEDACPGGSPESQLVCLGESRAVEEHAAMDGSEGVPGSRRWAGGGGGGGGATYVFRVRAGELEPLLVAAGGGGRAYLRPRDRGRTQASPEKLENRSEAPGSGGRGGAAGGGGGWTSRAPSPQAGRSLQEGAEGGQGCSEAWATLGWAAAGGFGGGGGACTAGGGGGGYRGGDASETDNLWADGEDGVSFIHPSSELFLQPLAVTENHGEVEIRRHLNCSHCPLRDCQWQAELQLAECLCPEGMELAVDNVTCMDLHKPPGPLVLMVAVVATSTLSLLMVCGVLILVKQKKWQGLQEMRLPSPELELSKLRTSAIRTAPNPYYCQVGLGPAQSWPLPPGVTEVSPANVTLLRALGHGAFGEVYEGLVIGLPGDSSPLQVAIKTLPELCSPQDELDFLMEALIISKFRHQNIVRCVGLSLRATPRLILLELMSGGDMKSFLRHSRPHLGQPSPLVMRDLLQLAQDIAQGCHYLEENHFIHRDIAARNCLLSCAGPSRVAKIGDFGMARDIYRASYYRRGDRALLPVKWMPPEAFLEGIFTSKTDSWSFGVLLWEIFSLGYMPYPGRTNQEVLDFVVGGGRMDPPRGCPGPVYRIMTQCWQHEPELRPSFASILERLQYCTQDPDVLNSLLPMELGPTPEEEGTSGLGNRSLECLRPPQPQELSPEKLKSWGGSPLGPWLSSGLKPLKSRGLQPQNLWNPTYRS
Experiment [20] deals with Mast/stem cell growth factor receptor Kit (Homo sapiens) (UniProt P10721). As to conditions: at 0.1 µM.

Sequence of Mast/stem cell growth factor receptor Kit (Homo sapiens), P10721 [V560G] (P10721 whole entry V560G): as the sequence (P10721 whole entry) above, with V560G counted along it

Take `COc1cc2ncn(-c3cc(OCc4ccccc4C(F)(F)F)c(C(N)=O)s3)c2cc1OC`: the inhibition was -0.36% in experiment [1]; 1.72% in experiment [2]; 2.62% in experiment [3]; 1.67% in experiment [4]; 1.84% in [5]; -6.46% in [6]. The inhibition in experiment [7] is -2.61%; in experiment [8] it was 21.7%; in experiment [9] it was 68.9%; in [10], 20.5%; in [11], 5.23%; in [12], 7.66%. The inhibition was 3.55% in experiment [13]; 9.7% in experiment [14]; -1.78% in experiment [15]; 2.96% in experiment [16]; 0.99% in experiment [17]; 12.6% in [18]. Moreover, the inhibition in experiment [19] came to 2.36%.

With `CCc1cccc(NC(=O)Nc2ccc(Oc3ccc4nc(NC(=O)OC)[nH]c4c3)cc2)c1`, the inhibition in experiment [1] was 1.87%; in experiment [2] it was 1.39%; in experiment [3], 1.27%; in experiment [4], 1.07%; in experiment [5] it was 4.62%; in experiment [6], -1.05%. For the same compound, the inhibition in [7] worked out at 1.13%; in [20], 87.5%; in experiment [10], 93%; in [11], 0.55%; in [12], 0%; in experiment [13], 58.6%. Besides, the inhibition in experiment [14] is 69.8%; in experiment [15] it was 65.6%; in experiment [16], 74.1%; in experiment [17], 5.87%; in [18], 8.47%; in [19], 1.87%.

As for `CCN1CCC(CC(=O)Nc2n[nH]c3nc(-c4cccs4)c(Br)cc23)CC1`, the inhibition is 0.48% in [1]; -7.81% in experiment [2]; -3.93% in [3]; -1.09% in experiment [4]; -2.38% in experiment [5]; 0.48% in [6]. For the same compound, the inhibition in [7] is 2.19%; in experiment [8], 1.49%; in [9], 15.5%; in experiment [20] it was -4.07%; in experiment [10], -0.08%; in [11], -1.28%. For the same compound, the inhibition is -0.19% in experiment [12]; -3.78% in [13]; 0.16% in experiment [14]; 3.05% in experiment [15]; 2.07% in experiment [16]; -1.7% in [17]. In addition, the inhibition in [18] was found to be 4.73%; in [19], 0.15%.

With `COC(=O)Nc1nc2cc(Oc3ccc(NC(=O)Nc4cccc(C(=O)O)c4)cc3)ccc2[nH]1`, the inhibition was -2.68% in experiment [1]; 2.43% in experiment [2]; 2.01% in experiment [3]; -0.28% in experiment [4]; 4.54% in [5]; -3.56% in experiment [6]. Further, the inhibition in experiment [7] is 0.66%; in [20], 2.05%; in experiment [10], 18.8%; in experiment [11], 1.22%; in experiment [12], 3.73%; in [13] it was -0.34%. In addition, the inhibition in [14] is 2.75%; in [15], 5.8%; in experiment [16], 15.5%; in [17] it was -2.73%; in experiment [18], -2.81%; in [19], 0.33%.

With `Nc1ncnc2occ(-c3ccc(NC(=O)Nc4cc(C(F)(F)F)cc(C(F)(F)F)c4)cc3)c12`, the inhibition was 11.2% in [1]; -0.74% in experiment [2]; 0.74% in experiment [4]; 1.44% in experiment [5]; 0.06% in [6]; 0.78% in experiment [7]. The inhibition in experiment [8] was 46.7%; in [9], 68.2%; in [20], 29%; in [10], 90.6%; in [11], -2.07%; in [12] it was 10.8%. Besides, the inhibition in experiment [13] is 22%; in experiment [14] it was 88.4%; in experiment [15], 33.8%; in experiment [16] it was 82.2%; in [17], 6.28%; in experiment [18] it was 38.8%. Besides, the inhibition in [19] stood at 2.1%.

Take `COc1cc(C)c(NC(=O)CN(C)C)cc1Nc1nc(Nc2cccc(F)c2C(N)=O)c2cc[nH]c2n1`: the inhibition in experiment [1] was 1.95%; in experiment [2] it was 2.55%; in experiment [3], -4.44%; in [4] it was 0.46%; in experiment [5] it was 0.22%; in experiment [6], 0.71%. The inhibition in experiment [7] is -1.63%; in experiment [8], 3.26%; in experiment [9] it was 4.13%; in [20], 2.98%; in [10] it was 4.07%; in experiment [11], 2.88%. The inhibition worked out at 1.48% in [12]; 0.3% in [13]; 0.56% in experiment [14]; 0.02% in experiment [15]; 0.48% in experiment [16]; 1.38% in experiment [17]. Also, the inhibition in experiment [18] is 1.74%; in [19] it was 92.9%.
